Assay results from PubChem BioAssay (NCI).
This is part of a sample that, as a whole, favours compounds with a hit. Of some 83,000 tested, about 20% had one in any assay.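 Values shown are percent growth following 48 h exposure of cells in 96-well plates to a single concentration of compound; below 10 was considered active.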 The source made the active and inactive calls.

Tested on: SNB-19 CNS
Assay: NCI-60 one-dose screen, 48 h (100 = growth as untreated, 0 = no growth, -100 = all killed)
Details: 10 µM unless noted

| SMILES | growth |
| --- | --- |
| Nc1c(C(=O)Nc2cccc(Cl)c2Cl)sc2nc3c(cc12)C(=O)CCC3 | 70.2% (inactive) |
| COc1cc(C2C=C(C)N=C3SC(C)=NN32)cc(OC)c1OC (centres undefined) | 100% (inactive) |
| Nc1c(C(=O)Nc2cccc(C(F)(F)F)c2)sc2nc3c(cc12)CCCCCC3 | 25.9% (inactive) |
| O=Nc1c(-c2c(O)[nH]c3ccc([N+](=O)[O-])cc23)[nH]c2ccc(O)cc12 | 17.5% (inactive) |
| c1cc(-c2ccc3c(c2)OCO3)n2nccc2n1 | 101% (inactive) |
| Nc1c(C(=O)Nc2cccc([N+](=O)[O-])c2)sc2nc3c(cc12)C(O)CCC3 (centres undefined) | 79.9% (inactive) |
| CCn1cc(C(=O)O)c(=O)c2cc(F)c(N3CCN(S(=O)(=O)c4ccc(Cl)cc4Cl)CC3)cc21 | 26.2% (inactive) |
| CN1C(=O)[C@H]2c3c1cccc3[C@@]13NC(=O)O[C@H]1[C@H](CCC3(C)C)C2(C)C | 90.7% (inactive) |
| CN1CCN(c2ccc3cc(-c4nc5ccccc5[nH]4)c(=O)oc3c2)CC1 | 118% (inactive) |
| Cc1ccc(Cn2c(-c3nonc3N)nc3ccccc32)cc1 | 91% (inactive) |
| CCc1cccc(C)c1NC(=O)c1sc2nc3c(cc2c1N)C(=O)CCC3 | 67.9% (inactive) |
| COc1cc(-c2cc(/C=C3\CCCCC3=O)[nH]n2)cc(OC)c1OC | 97.5% (inactive) |
| FC(F)(F)c1cccc(-n2nnc3cnc(Nc4ccc(N5CCCCC5)cc4)nc32)c1 | 94.3% (inactive) |
| Cc1ccc(OCCn2c(C)nn(-c3ccc(Cl)cc3)c2=O)cc1 | 109% (inactive) |
| CN1CCN(CCCOc2ccc3nc(Nc4ccc(C(F)(F)F)c(Cl)c4)ccc3c2)CC1 | -41.2% (active) |
| COc1cc(Cn2c(SCC(=O)Nc3cc(OC)c(OC)c(OC)c3)nc3ccccc3c2=O)cc(OC)c1OC | 74.8% (inactive) |
| c1ccc(CCn2nnc3c(Nc4ccc(N5CCOCC5)cc4)ncnc32)cc1 | 95.7% (inactive) |
| CCCC1OC(c2ccc(C(C)C)cc2)OCC1CC (centres undefined) | 106% (inactive) |
| Oc1ccc(N=Cc2ccccc2)cc1 | 98.8% (inactive) |
| COc1cccc(NC(=O)c2sc3nc4c(cc3c2N)CCCC4)c1 | 39.4% (inactive) |
| Cn1cc(C=O)c2ccccc21 | 100% (inactive) |
| O=C1CCCCN1CCCCC#Cc1ccccc1C#Cc1ccc([N+](=O)[O-])cc1 | 70.2% (inactive) |
| O=C(c1ccncc1)N1N=C(c2ccc(Cl)cc2)CC1c1c[nH]c2ccccc12 (centres undefined) | 105% (inactive) |
| Cc1cc2c(c(=O)o1)C(c1ccc(OC(=O)N3CCOCC3)cc1)C(C#N)=C(N)O2 (centres undefined) | 101% (inactive) |
